Measured values reported in PubChem BioAssay AID1259313 (Sanford-Burnham Center for Chemical Genomics, 2017).
The campaign covered roughly 340,000 compounds. About 8,500 (2.5%) were called active. The sample holds actives, similar compounds and a random draw of the others, so the mix is not that of the screen.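 Rule for the calls: active = melting temperature shift of at least 10% of the positive control shift, at one fixed dose; inactive = the rest.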

Tested on: Glutamate receptor ionotropic, NMDA 3A (GRIN3A) ligand-binding domain
Assay: binders of NR3A ligand-binding domain, primary screen, biophysical, differential scanning fluorimetry, uHTS (AID 1259313)
Conditions: NR3A LBD differential scanning fluorimetry, at 25 µM, hits give high values, 0% = protein alone, 100% = glycine-bound protein

Tm shift relative to glycine control, active:
O=C(Nc1ccc(Sc2ccc(Br)cc2)cc1)c1ccco1 11.6%
CCOC(=O)c1ccc(NC(=O)c2c(NCc3ccccc3)[nH]c(=O)[nH]c2=O)cc1 14.9%
Nc1cccc(-c2cc(-c3ccccc3)nc(-c3cccc(N)c3)n2)c1 42.8%
C#CCOCCOCCOCCNc1nc(N2CCN(C(=O)CCCCCCCCCCNC(=O)[C@H](CCCCN)n3cc(C)nn3)CC2)nc(N2CCN(C(=O)CCCCCCCCCCNC(=O)[C@H](CO)n3cc(CCCSC)nn3)CC2)n1 24.7%
CC(C)Sc1nnc([C@H](Cc2ccccc2)NC(=O)OC(C)(C)C)o1 32.2%
COc1ccc(C(=O)Nc2ccc(S(=O)(=O)NC(C)C)cc2)cc1 14%
O=C(Nc1ccc(Cl)cc1)N1CCc2[nH]c3ccccc3c2C1 250%
Brc1ccc(-c2csc(N/N=C/c3ccc4c(c3)OCO4)n2)cc1 23.4%
CC(Sc1nc2cc(Cl)ccc2s1)C(=O)Nc1ccc2c(c1)OCO2 (stereo not drawn) 17.5%
O=C(Nc1ccc2ccccc2c1)Nc1ccc2snnc2c1 157%
Cc1cccc(OCc2ccc(C(=O)Nc3ccc(F)cc3)cc2)c1 13.3%
COc1cc2[nH]c(=S)n(Cc3ccc(F)cc3)c(=O)c2cc1OC 16.4%
O=C(N/N=C/c1ccccn1)c1cccc(NC(=O)c2ccc(Cl)cc2)c1 21.2%
Cn1cccc1C(=O)NC(=O)COC(=O)Cc1coc2ccc3ccccc3c12 711%
O=C(Nc1c(Br)cc2c(c1Br)Cc1ccccc1-2)C(F)(F)F 11.5%
Cc1ccc(C)c(NC(=S)NNC(=S)Nc2ccc(C(C)C)cc2)c1 12.8%
Cc1ccc(S(=O)(=O)N2CCCCC2)cc1NC(=O)CCNC(=O)c1ccccc1 10.2%
COc1ccc2nc(Nc3nc(-c4cc5ccccc5oc4=O)cs3)sc2c1 24.7%
Clc1ccc(Nc2ccc3ccccc3n2)cc1 45%

Tm shift relative to glycine control, inactive:
CC1CCN(c2ccc(-c3ccc(NC(=O)c4ccco4)cc3)nn2)CC1 5.6%
COc1cccc(NS(=O)(=O)c2ccc(-c3coc(C)n3)cc2)c1 -0.18%
O=C(CSc1ccccn1)Nc1nc2c(ccc3ccccc32)s1 -2.83%
O=C(/C=C/NCc1ccc(F)cc1)c1ccccc1 0.09%
O=C(O)C(CCc1ccccn1)c1ccccc1 (stereo not drawn) 0.46%
CCOC(=O)C1CCCN(C(=O)Cn2ncc3c(=O)oc4ccc(C)cc4c32)C1 (stereo not drawn) -4.2%
Cc1ccc(S(=O)(=O)N2CC(O)C[C@H]2C(=O)OCC(=O)Nc2ccc(N3CCOCC3)cc2)cc1C (stereo partly drawn) 1.27%
Cc1c(Cl)cccc1NC(=O)CSc1ccc(-c2cccnc2)nn1 0.4%
Cc1nc2ccccn2c(=O)c1NC(=O)c1cccs1 2.62%
O=C(Cn1cnc2c(OCc3ccccc3)ncnc21)NCc1nc2ccccc2[nH]1 -0.08%
Cc1nc(C)c(-c2nnc(-c3cccc(S(=O)(=O)N(C)C)c3)o2)cc1C(=O)NN 4.67%
COc1cc(OC)c(C(=O)NNC(=O)c2ccccc2-n2cccc2)cc1OC -0.41%
C[C@H](NC(=O)C1CC(=O)N(c2ccc3c(c2)OCCO3)C1)C(=O)N1CCC(C(=O)O)CC1 (stereo partly drawn) -0.91%
CCO[C@@H]1OC(C(N)=O)=C[C@H](c2ccc(Br)cc2)[C@H]1CCCO 2.58%
Cc1ccc(-c2nn(-c3ccccc3)cc2C(=O)NC2CCC(O)CC2)cc1 (stereo not drawn) -1.68%
Cc1ccc(S(=O)(=O)N2CCN=C2SCc2c(F)cccc2Cl)cc1 0.68%
Cc1ccc(CNC(=O)CC2Sc3ccccc3NC2=O)cc1 (stereo not drawn) -1.5%
O=C(NNC(=O)c1cccc(S(=O)(=O)Nc2ccc(Cl)cc2)c1)c1ccc(=O)[nH]c1 0.33%
C[C@@H]1NC(=O)c2cc([N+](=O)[O-])cc(F)c2NCCC[C@@H](C(N)=O)NC(=O)[C@H](CC(N)=O)NC1=O 1.79%
CCOc1ccc(NC(=O)CCCCCN2C(=O)[C@@H]3Cc4ccccc4CN3C2=O)cc1 -0.91%
CC1=NN(C(C)C)C(=O)C1 -0.17%
COc1ccc(CCC(=O)OCC(=O)Nc2ccc(C)c(S(=O)(=O)N(C)C)c2)cc1 -3.89%
O=C(Nc1cccc(Cl)c1)c1cc([N+](=O)[O-])ccc1N1CCN(CCO)CC1 3.77%
Cc1cccc(NC(=O)C2CCN(C(=O)NC3CCCCC3)CC2)c1 -0.18%
Cc1ccc(OC(=O)CCC(=O)Nc2ccc(Br)cc2)cc1 0.17%
CCOc1ccc(S(=O)(=O)Nc2nccs2)cc1 -0.76%
CCc1ccccc1NC(=O)CSc1nnc([C@@H](NC(=O)OC(C)(C)C)C(C)CC)o1 (stereo partly drawn) -1.3%
O=C(O)C1C2CC2CN1C(=O)c1ccc(Cl)cc1Cl (stereo not drawn) -0.76%
Cc1cc(NC(=O)Nc2ccc(Cl)cc2)n(-c2ccccc2)n1 3.84%
CCCOc1ccc(Cl)cc1Nc1nc(NCCO)nc(N2CCCC2)n1 1.78%
COc1cc(CC(=O)Nc2nc(-c3ccc(F)c(F)c3)cs2)cc(OC)c1OC -3.34%
Cc1noc(C)c1S(=O)(=O)NCCc1ccc(S(N)(=O)=O)cc1 5.94%
CC[C@]1(C(=O)OC)[C@H]2C(=O)N(Cc3ccccc3)C(=O)[C@H]2[C@H]2CN=C(SCc3ccccc3)N21 -1.15%
O=c1cc(-c2ccccc2)[nH]c2cc(F)ccc12 -1.79%
O=S(=O)(Cc1cc(Cl)nc(-c2cccnc2)n1)c1ccccc1 1.48%
O=C(Nc1ccccc1F)c1cc(S(=O)(=O)N2CCCCC2)cs1 -1.16%
Cc1ccc(NC(=O)c2cccs2)cc1S(=O)(=O)N(C)C -5.63%
CC(C)(C)OC(=O)N1CCC(C(=O)NNC(=O)c2ccc(Cl)cc2Cl)CC1 -2.13%
Cc1ccc2c(c1)C(O)(CC(=O)c1cccnc1)C(=O)N2 (stereo not drawn) -0.39%
O=S(=O)(Nc1ccccc1Br)c1cccs1 0.85%
Cc1ccc(S(=O)(=O)N2CCCCC2)cc1NC(=O)c1cccnc1 -0.36%
Cc1cc(C)c(-c2csc(NC(=O)CCCc3nc4ccccc4c(=O)[nH]3)n2)c(C)c1 -5.38%
COc1ccc(S(=O)(=O)Nc2ccccc2C(=O)N2CCCC2)cc1C 2.36%
CCc1ccc(-c2nn(-c3ccccc3)cc2CSC(=N)N)cc1 -0.35%
O=C(CSc1ccc(-c2ccccn2)nn1)Nc1ccccc1 -2.4%
Oc1ccc(-c2nncn2-c2ccccc2)cc1 -3.14%
COc1ccc(C)cc1S(=O)(=O)Nc1cccc(Cl)c1Cl -5.61%
O=C1CCCC(O)=C1N=Nc1ccc2ncsc2c1 -0.17%
COc1ccc(OC)c(-c2csc(-c3cccs3)n2)c1 2.35%
O=[N+]([O-])c1cccc(C=NN=Cc2ccccc2O)c1 -1.4%
CCOC(=O)N1CCN(CC(=O)c2ccc3c(c2)CCN3)CC1 -1.56%
Cc1nc(NNC(=O)c2ccccc2)cc(-c2ccccc2)n1 -0.16%
COc1ccc(/C=N/Nc2ccccc2C(=O)O)cc1 -10.2%
CC(=O)c1ccc(NC(=O)Nc2ccc([N+](=O)[O-])cc2C)cc1 7.59%
C/C(=N\Nc1ccc(Cl)nn1)c1ccccc1O -6.71%
O=C(COC(=O)c1c(Cl)cccc1Cl)Nc1cccc(S(=O)(=O)NC2=NCCCCC2)c1 1.06%
C#CCOCCOCCOCCNc1nc(N2CCN(C(=O)[C@H](CCCCN)n3cc(CCC(=O)O)nn3)CC2)nc(N2CCN(C(=O)[C@H](CCCCN)n3cc(CC(C)O)nn3)CC2)n1 (stereo partly drawn) 1.78%
Cc1cc(C)cc(NS(=O)(=O)Cc2ccccc2)c1 1.07%
CCOC(=O)C1CCN(C(=O)c2cccc(S(=O)(=O)N(CC)c3ccccc3)c2)CC1 0.33%
Cc1c(C(=O)Nc2cccc(S(=O)(=O)N3CCOCC3)c2)oc2ccccc12 -5.92%
CO[C@@H]1[C@@H](OC(N)=O)[C@@H](O)C(Oc2ccc3c(O)c(NC(=O)c4ccc(O)c(CC=C(C)C)c4)c(=O)oc3c2C)OC1(C)C (stereo partly drawn) -12.2%
CC(C)c1cc(C(=O)N/N=C/C(Br)=C/c2ccccc2)n[nH]1 6.56%
C/C(Cc1ccccc1)=N\NC(=O)CNC(=O)c1ccccc1Cl 0%
COc1ccc(Br)cc1CN(C)C(=O)C1CC(=O)N(C2CCCC2)C1 (stereo not drawn) -0.58%
O=C(NNC(=O)c1ccc(-n2cncn2)c([N+](=O)[O-])c1)c1ccccc1 3.86%
COc1ccccc1N(CC(=O)Nc1c(C)n(C)n(-c2ccccc2)c1=O)S(=O)(=O)c1ccccc1 -1.61%
CNC(=O)c1[nH]cnc1C(=O)N[C@@H](CC(C)C)C(=O)OCc1ccccc1 -3.33%
O=C(NCCNc1ccc([N+](=O)[O-])cc1Cl)c1ccccc1F -1.3%
COc1ccc(/C=C/C(=O)OCC(=O)Nc2cccc(Oc3ccccc3)c2)c(OC)c1 1.79%
CN(C(=O)c1cccc(NC(=O)Cc2ccc(NC(=O)C3CCCN(C(=O)C4CC4)C3)cc2)c1)C1CC1 (stereo not drawn) 1.17%
Cc1ccc2cccc(OCCCOc3ccccc3CO)c2n1 -1.42%
Cc1ccc(C)c(C(=O)N2CCC(n3nccc3NC(=O)C3CC3)CC2)c1 0.44%
CCOc1ccccc1NC(=O)Cn1nnc(C(=O)NCc2cccs2)c1N -0.84%
Cc1ccccc1-n1nnc2c(=O)oc3ccccc3c21 1.45%
